Results taken from PubChem BioAssay (NCATS).
Results filed as inconclusive are left out. Active and inactive are the calls of the source. Unless noted, the call rests on the fitted dose curve; in most records, active means well fitted curve in the direction sought with a large enough effect; inconclusive means small, poorly fitted or top-dose-only effect, or another doubt; inactive means no such curve, though single readings can be large; an effect the other way counts as inactive or inconclusive.

Tests used:
[1] = target: Rap guanine nucleotide exchange factor 3 (Homo sapiens) (UniProt O95398); experiment: Confirmatory qHTS for antagonist of cAMP-regulated guanine nucleotide exchange factor 3 (EPAC1) (AID 1645880); details: EPAC1 Rap1B-BODIPY-GDP exchange, fluorescence; activity, negative = inhibition: at 115 µM (top of the series); further: nearly all actives have a fitted effect of over 55% in size; further: potency means the concentration at half of the fitted maximal effect;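 on activity, negative = inhibition: plate controls were DMSO only for no effect and full effect of the ATA control for full effect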
Method in brief: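 Released BODIPY-GDP fluoresces less than Rap1-bound BODIPY-GDP; the signal is followed at 480/540 nm at 5-min intervals over 30 min, after 5 min at room temperature. Reactions contain 100 nM EPAC1, 250 nM RAP1B-BODIPY-GDP and 50 uM GDP; results are normalized to ATA and DMSO.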

[2] = target: Rap guanine nucleotide exchange factor 3 (Homo sapiens) (UniProt O95398); experiment: Confirmatory qHTS for agonist of cAMP-regulated guanine nucleotide exchange factor 3 (EPAC1) (AID 1645881);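 further: EPAC1 catalysed release of BODIPY-GDP from Rap1B seen as fluorescence loss; 100% = effect of cAMP agonist control; nearly all actives have a fitted effect of over 75% in size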
[3] = target: Rap guanine nucleotide exchange factor 4 (Homo sapiens) (UniProt Q8WZA2); experiment: Confirmatory qHTS for agonist of cAMP-regulated guanine nucleotide exchange factor 4 (EPAC2) (AID 1645884);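 further: nucleotide exchange releases bodipy-GDP from Rap1 and this lowers its fluorescence; on the % scale 0 is the no-effect control and ±100 the full control effect; nearly all actives have a fitted effect of over 65% in size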
[4] = target: Rap guanine nucleotide exchange factor 3 (Homo sapiens) (UniProt O95398); experiment: Counterscreen qHTS for antagonist of cAMP-regulated guanine nucleotide exchange factor 3 (EPAC1) (AID 1645888); further: % of control where 0% means no effect
Method in brief: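 Rap1B–BODIPY-GDP (250 nM) with 50 uM GDP; compounds pin-transferred to 9.74 nM–152 uM final (activator) or from 7.32 nM upwards (inhibitor). Fluorescence Ex/Em 480/540 nm read at 5 and 30 min, then after adding cAMP or buffer, at room temperature.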

[5] = target: Lysosomal acid glucosylceramidase (Homo sapiens) (UniProt P04062); experiment: Glucocerebrosidase-p2 (AID 348; in the data active means potency below about 10 µM; further: potency means the concentration at half of the fitted maximal effect); details: purified GBA, blue fluorogenic substrate, 40 min
Method in brief: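 Normal human glucocerebrosidase (0.2 nM) with blue fluorogenic substrate (80 uM final) in citrate/phosphate pH 5.9 with 10mM sodium taurocholate, 0.01% tween-20; 40 min RT, NaOH/glycine stop; fluorescence Ex 365/Em 440; AC50 from a titration from 0.6 nM upwards.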

[6] = AP1 Signaling Pathway (AID 357; active means well fitted curve in either direction with a large enough effect, not every such curve was filed as active;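 further: ME-180 reporter cells stimulated with EGF at its EC50 level; on the % scale 0 is the no-effect control and ±100 the full control effect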); details: ME-180 (cervical carcinoma) AP-1-bla reporter, EGF-induced, beta-lactamase ratio, 5 h; at 7.69 µM (top of the series) unless noted
Method in brief: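 Cells are seeded overnight, exposed to compound titrations and an EC50 level of EGF for 5 hours at 37 °C, then loaded with CCF4 dye for 2.5 hours. Beta-lactamase activity under the AP-1 element is read as a blue/green ratio.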

[7] = target: Cytochrome P450 1A2 (Homo sapiens) (UniProt P05177); experiment: p450-cyp1a2 (AID 410; calls by dose curve; further: potency means the concentration at half of the fitted maximal effect)
Method in brief: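 Luminescent demethylation readout: Luciferin-ME (100uM, equal to Km) turned over by 20nM CYP1A2 for 60 min at room temperature after NADPH regeneration addition, following 10 min compound preincubation. Normalization used 57 uM furafylline as full inhibition.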

[8] = NFAT Signaling Pathway (AID 444; active means well fitted curve in either direction with a large enough effect, not every such curve was filed as active;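 further: carbachol stimulus at about its EC50 of 1 µM final; on the % scale 0 is the no-effect control and ±100 the full control effect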); details: Jurkat NFAT-bla M1, carbachol, beta-lactamase ratio, 5 h; at 7.69 µM (top of the series) unless noted
Method in brief: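 Jurkat cells with NFAT-driven β-lactamase reporter and co-expressed M1 receptor, stimulated with carbachol (final 1 uM, ~EC50), compound titration, 5 h at 37 °C. CCF4 loaded 1 h at RT; 460/530 nm ratio gave %activity and AC50.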

[9] = Stat Signaling Pathway (AID 446; active means well fitted curve in either direction with a large enough effect, not every such curve was filed as active;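 further: ME-180 cervical cancer cells given 40 pM IL-6 alongside compound; SIE-controlled beta-lactamase reporter measured as 460/530 nm FRET emission ratio; on the % scale 0 is the no-effect control and ±100 the full control effect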)
Method in brief: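 Normalization used AC90 stimulation (300 pM IL-6) and AC90 inhibition (125 nM pan-JAK inhibitor at 40 pM IL-6). The underlying signal is SIE-driven beta-lactamase in ME-180 cells after 5 h IL-6 exposure with compound.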

[10] = target: Glucocorticoid receptor (Homo sapiens) (UniProt P04150); experiment: GR-GFP Redistribution (AID 450;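 active means compounds whose dose series gives a full or clear partial fitted curve of increased nuclear translocation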; further: potency means the concentration at half of the fitted maximal effect); details: U2OS GR-GFP nuclear translocation, laser cytometry, 2 h
[11] = target: Glucocorticoid receptor (Homo sapiens) (UniProt P04150); experiment: GR-EFC Redistribution (AID 451; calls by dose curve; further: potency means the concentration at half of the fitted maximal effect); details: CHO-K1 GR-EFC translocation, beta-gal luminescence, 2 h
Method in brief: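 CHO-K1 cells expressing nuclear EA and GR-ED fragments of b-gal; compounds titrated up to 46 uM final, 2 h at 37 C. GR nuclear translocation read as complemented b-gal luminescence after 1 h RT detection.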

[12] = target: 3',5'-cyclic-AMP phosphodiesterase 4B (Homo sapiens) (UniProt Q07343); experiment: qHTS Assay for Inhibitors of PDE-IV (AID 607; active means well fitted activation curve with a large enough effect in the main read-out, with a control signal flat, not every such curve was filed as active; further: % of control where 0% means no effect)
Method in brief: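 HEK293 ACTOne cells with CNG channel (1000/well), endogenous PDE4; membrane potential dye, compounds up to 22.9 uM final. Fluorescence Ex 535/Em 590; RO 20-1724 (100 uM final) as reference.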

[13] = target: Cytochrome P450 3A4 (Homo sapiens) (UniProt P08684); experiment: qHTS Assay for Activators of Cytochrome P450 3A4 (AID 885); further: nearly all actives have a fitted effect of over 65% in size
Method in brief: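 Human CYP3A4 dealkylates Luciferin-PPXE to luciferin, which luciferase detection converts to light. Substrate was at its KM (25uM), buffer 200mM KPO4, reaction 60 min at RT.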

[14] = target: Cytochrome P450 2C19 (Homo sapiens) (UniProt P33261); experiment: qHTS Assay for Inhibitors and Substrates of Cytochrome P450 2C19 (AID 899); further: potency means the concentration at half of the fitted maximal effect; nearly all actives have a fitted effect of over 60% in size
Method in brief: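 5 nM human CYP2C19 with 10uM Luciferin-H EGE (at KM) in 50mM KPO4, compound preincubated 10 min at 37C, then NADPH regeneration for 60 min at 37C. Luciferin read by luminescence after detection reagent; normalized to 57uM ketoconazole as full inhibition.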

[15] = target: Dual specificity protein kinase CLK4 (Homo sapiens) (UniProt Q9HAZ1); experiment: qHTS Assay for Inhibitors of CDC-like Kinase 4 (Kinase-Glo Assay) (AID 1770); further: on the % scale 0 is the no-effect control and ±100 the full control effect; nearly all actives have a fitted effect of over 65% in size
Method in brief: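 Luminescent ATP-depletion read-out (Kinase-Glo) after 4.5 h room-temperature reaction of Clk4 (25 nM final) with RS peptide (100 uM) and ATP (1 uM), pH 7.5 Tris buffer with MgCl2 and DTT.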

[16] = target: Dual specificity protein kinase CLK4 (Homo sapiens) (UniProt Q9HAZ1); experiment: qHTS Assay for Inhibitors of CDC-like Kinase 4 (ADP-Glo Assay) (AID 1771); further: on the % scale 0 is the no-effect control and ±100 the full control effect; nearly all actives have a fitted effect of over 70% in size
Method in brief: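 ADP production was read by ADP-Glo luminescence after residual ATP depletion, following 1 h room-temperature reaction of 25 nM Clk4, 1 uM ATP and 100 uM RS peptide with MgCl2, EGTA, DTT and Triton X-100.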

[17] = target: Dual specificity protein kinase CLK4 (Homo sapiens) (UniProt Q9HAZ1); experiment: qHTS Assay for Inhibitors of CDC-like Kinase 4 (ADP-FP Assay) (AID 1795);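 further: recombinant human CLK4 phosphorylating RS repeat peptide at 1 µM ATP; on the % scale 0 is the no-effect control and ±100 the full control effect; nearly all actives have a fitted effect of over 60% in size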
Method in brief: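 Kinase activity was measured as ADP production using Transcreener orange tracer (4 nM) and ADP antibody (1 ug/mL) fluorescence polarization, with ADP calculated from a calibration curve. The 1 h reaction contained 6.25 nM Clk4, 1 uM ATP and 100 uM RS peptide at pH 7.5 with Mg2+.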

[18] = target: Ubiquitin carboxyl-terminal hydrolase 1 (Homo sapiens) (UniProt O94782); experiment: Inhibitors of USP1/UAF1: Pilot qHTS (AID 504865);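 further: rhodamine fluorescence freed from ubiquitin-rhodamine substrate followed over time; top concentration of the series differs between compounds; on the % scale 0 is the no-effect control and ±100 the full control effect; nearly all actives have a fitted effect of over 35% in size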
Method in brief: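 Deubiquitinase activity followed as kinetic rhodamine fluorescence release from 150 nM Ub-Rho. 1 nM USP1/UAF1 with compound, after 15 min room-temperature preincubation, in HEPES pH 7.8 buffer containing TCEP, EDTA, BSA and Tween-20.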

[19] = target: Rap guanine nucleotide exchange factor 4 (Homo sapiens) (UniProt Q8WZA2); experiment: Confirmatory qHTS for antagonist of cAMP-regulated guanine nucleotide exchange factor 4 (EPAC2) (AID 1645885); further: nearly all actives have a fitted effect of over 25% in size; further: potency means the concentration at half of the fitted maximal effect
[20] = target: Mitogen-activated protein kinase 10 (Mus musculus) (UniProt Q61831); experiment: JNK3 AlphaScreen Assay (AID 530; active means well fitted curve in either direction with a large enough effect, not every such curve was filed as active;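 further: kinase came from lysate of stimulated human HepG2 cells; signal reports phosphorylation of biotinylated GST-cJun 1-79 at Ser73 with 10 µM ATP; on the % scale 0 is the no-effect control and ±100 the full control effect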)
Method in brief: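 Activity was read by AlphaScreen after JNK3-containing HepG2 lysate (cytokine pre-activated) phosphorylated biotinylated GST-cJun with 10 uM ATP at room temperature. Phospho-Ser73 cJun antibody with Protein-A acceptor beads provided detection.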

[21] = target: DNA dC->dU-editing enzyme APOBEC-3G (Homo sapiens) (UniProt Q9HC16); experiment: qHTS for inhibitors of Vif-A3G interactions: Validation (AID 588379); further: 0% is about no effect
Method in brief: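 Yellow fluorescence (Ex 488, Em 500-530) of Vif-coexpressing HeLa A3G-eYFP cells, scanned by Acumen cytometer, reports blocked A3G degradation. Cells plated at 700/well overnight at 37 deg C before compound addition, then a further overnight compound incubation at 37 deg C.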

Chain of Rap guanine nucleotide exchange factor 3 (Homo sapiens) (O95398 whole entry, looked up): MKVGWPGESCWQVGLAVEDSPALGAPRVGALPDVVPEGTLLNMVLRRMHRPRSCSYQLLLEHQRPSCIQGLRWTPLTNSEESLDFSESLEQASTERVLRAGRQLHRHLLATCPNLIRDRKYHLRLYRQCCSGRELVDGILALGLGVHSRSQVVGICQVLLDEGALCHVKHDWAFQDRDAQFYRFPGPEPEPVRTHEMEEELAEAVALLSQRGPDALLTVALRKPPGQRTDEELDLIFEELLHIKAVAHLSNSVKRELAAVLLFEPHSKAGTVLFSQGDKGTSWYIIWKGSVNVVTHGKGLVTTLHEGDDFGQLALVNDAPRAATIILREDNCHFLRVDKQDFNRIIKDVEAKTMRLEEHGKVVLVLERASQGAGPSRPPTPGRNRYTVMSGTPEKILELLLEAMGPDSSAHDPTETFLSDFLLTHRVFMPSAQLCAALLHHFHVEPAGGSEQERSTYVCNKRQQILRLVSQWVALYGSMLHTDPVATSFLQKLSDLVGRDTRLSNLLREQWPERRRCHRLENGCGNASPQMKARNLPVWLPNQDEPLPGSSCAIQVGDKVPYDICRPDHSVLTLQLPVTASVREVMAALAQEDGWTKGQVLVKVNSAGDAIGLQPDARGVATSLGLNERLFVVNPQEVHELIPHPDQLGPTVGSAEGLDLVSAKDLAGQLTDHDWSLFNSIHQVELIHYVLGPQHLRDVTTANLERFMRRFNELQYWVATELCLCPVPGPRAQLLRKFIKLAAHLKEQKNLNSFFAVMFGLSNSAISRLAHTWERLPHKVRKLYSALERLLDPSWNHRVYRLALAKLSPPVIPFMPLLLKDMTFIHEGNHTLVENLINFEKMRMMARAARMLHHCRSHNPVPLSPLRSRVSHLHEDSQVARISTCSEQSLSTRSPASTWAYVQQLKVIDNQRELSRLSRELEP
Chain of Glucocorticoid receptor (Homo sapiens) (P04150 whole entry, looked up, the tested form may be a part): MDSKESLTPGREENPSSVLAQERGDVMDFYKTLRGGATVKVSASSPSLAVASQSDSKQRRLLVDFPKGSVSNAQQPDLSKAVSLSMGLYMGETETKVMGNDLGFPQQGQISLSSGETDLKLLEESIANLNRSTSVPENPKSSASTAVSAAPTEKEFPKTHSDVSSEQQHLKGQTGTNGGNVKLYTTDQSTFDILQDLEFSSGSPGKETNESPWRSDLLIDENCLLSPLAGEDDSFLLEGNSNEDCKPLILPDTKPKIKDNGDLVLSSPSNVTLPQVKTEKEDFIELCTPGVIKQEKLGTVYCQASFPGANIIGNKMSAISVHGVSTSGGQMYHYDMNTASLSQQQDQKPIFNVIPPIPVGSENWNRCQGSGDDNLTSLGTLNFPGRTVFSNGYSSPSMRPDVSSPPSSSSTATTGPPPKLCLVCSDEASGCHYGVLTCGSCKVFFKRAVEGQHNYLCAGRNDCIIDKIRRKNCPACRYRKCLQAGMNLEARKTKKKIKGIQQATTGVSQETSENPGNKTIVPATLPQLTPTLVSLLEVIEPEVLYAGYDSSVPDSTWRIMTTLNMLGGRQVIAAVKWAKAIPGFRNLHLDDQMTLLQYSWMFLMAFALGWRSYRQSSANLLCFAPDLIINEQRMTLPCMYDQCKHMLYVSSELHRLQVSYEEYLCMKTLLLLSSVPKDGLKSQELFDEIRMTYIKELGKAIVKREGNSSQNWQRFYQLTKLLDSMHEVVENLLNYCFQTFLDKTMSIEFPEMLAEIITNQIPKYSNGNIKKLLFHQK
Chain of Dual specificity protein kinase CLK4 (Homo sapiens) (Q9HAZ1 whole entry, looked up): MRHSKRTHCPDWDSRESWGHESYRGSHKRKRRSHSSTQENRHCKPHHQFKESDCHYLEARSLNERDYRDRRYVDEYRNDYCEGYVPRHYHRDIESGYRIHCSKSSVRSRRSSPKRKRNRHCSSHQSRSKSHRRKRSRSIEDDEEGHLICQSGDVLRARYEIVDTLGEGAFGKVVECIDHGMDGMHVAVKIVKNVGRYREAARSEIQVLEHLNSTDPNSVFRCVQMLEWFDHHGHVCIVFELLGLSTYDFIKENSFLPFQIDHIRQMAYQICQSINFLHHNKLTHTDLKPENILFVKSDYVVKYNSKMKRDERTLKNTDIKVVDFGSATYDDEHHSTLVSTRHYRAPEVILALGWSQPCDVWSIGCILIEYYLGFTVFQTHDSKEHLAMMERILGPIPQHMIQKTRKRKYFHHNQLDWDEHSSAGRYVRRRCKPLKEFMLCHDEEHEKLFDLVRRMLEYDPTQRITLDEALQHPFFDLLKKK
Chain of Rap guanine nucleotide exchange factor 4 (Homo sapiens) (Q8WZA2 whole entry, looked up): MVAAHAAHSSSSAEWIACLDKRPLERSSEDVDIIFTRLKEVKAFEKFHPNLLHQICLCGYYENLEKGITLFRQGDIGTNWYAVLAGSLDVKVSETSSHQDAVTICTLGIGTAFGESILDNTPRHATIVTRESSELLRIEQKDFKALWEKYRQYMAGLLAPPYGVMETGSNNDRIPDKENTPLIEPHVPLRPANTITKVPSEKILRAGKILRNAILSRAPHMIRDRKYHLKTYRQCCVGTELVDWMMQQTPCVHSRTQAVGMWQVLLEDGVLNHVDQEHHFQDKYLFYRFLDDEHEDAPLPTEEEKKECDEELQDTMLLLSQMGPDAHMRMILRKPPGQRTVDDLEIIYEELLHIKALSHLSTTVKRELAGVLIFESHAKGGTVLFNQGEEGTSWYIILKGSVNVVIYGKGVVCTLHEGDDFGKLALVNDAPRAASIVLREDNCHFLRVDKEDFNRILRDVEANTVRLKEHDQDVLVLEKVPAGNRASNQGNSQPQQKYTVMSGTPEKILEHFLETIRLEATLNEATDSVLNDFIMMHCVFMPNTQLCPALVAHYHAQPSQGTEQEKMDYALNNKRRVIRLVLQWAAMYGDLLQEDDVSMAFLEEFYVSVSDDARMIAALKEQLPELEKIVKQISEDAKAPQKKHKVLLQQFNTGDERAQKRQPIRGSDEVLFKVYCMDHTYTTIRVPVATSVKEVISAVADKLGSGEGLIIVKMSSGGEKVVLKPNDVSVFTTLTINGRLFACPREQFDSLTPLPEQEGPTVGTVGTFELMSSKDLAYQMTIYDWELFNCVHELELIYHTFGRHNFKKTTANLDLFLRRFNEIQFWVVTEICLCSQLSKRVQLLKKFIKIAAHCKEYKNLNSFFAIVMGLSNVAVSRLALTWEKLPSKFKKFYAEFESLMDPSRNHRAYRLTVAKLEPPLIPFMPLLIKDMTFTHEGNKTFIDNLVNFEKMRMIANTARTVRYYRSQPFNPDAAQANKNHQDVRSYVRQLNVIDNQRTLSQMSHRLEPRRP
Chain of Lysosomal acid glucosylceramidase (Homo sapiens) (P04062 whole entry, looked up): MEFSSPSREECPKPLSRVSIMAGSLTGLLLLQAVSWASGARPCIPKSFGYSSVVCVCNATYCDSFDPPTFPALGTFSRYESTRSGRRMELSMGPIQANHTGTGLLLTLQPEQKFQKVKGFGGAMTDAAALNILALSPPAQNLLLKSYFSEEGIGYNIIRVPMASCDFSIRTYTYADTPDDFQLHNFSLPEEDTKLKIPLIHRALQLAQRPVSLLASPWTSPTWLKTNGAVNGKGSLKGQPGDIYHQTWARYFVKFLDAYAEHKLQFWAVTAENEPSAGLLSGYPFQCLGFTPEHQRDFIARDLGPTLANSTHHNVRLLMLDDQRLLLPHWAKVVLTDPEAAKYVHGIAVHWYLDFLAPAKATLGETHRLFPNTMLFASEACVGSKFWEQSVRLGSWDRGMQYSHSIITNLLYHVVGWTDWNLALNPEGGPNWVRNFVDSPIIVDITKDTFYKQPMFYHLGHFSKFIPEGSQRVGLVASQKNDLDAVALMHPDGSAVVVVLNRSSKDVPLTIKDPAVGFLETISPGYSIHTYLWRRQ
Chain of Ubiquitin carboxyl-terminal hydrolase 1 (Homo sapiens) (O94782 whole entry, looked up): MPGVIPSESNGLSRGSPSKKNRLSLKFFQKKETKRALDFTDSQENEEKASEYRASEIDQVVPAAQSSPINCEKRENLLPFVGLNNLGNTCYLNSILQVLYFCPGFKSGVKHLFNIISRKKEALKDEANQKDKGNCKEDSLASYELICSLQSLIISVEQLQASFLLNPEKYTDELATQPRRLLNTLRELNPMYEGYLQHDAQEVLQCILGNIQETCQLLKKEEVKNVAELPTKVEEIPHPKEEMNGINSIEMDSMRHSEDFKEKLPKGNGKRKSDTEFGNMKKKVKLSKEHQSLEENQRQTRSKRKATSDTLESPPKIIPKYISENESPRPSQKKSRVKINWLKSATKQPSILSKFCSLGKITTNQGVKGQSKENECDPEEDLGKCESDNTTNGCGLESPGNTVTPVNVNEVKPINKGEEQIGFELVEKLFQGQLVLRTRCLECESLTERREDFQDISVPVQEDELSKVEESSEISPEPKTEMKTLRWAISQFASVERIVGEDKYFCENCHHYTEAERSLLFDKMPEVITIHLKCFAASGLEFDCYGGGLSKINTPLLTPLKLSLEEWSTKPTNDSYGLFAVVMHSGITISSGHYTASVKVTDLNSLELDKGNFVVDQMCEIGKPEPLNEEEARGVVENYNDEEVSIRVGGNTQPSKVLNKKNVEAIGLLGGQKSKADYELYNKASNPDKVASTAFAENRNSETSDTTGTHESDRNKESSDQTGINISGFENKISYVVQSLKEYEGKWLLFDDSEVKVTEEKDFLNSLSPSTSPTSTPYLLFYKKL
Chain of Cytochrome P450 3A4 (Homo sapiens) (P08684 whole entry, looked up): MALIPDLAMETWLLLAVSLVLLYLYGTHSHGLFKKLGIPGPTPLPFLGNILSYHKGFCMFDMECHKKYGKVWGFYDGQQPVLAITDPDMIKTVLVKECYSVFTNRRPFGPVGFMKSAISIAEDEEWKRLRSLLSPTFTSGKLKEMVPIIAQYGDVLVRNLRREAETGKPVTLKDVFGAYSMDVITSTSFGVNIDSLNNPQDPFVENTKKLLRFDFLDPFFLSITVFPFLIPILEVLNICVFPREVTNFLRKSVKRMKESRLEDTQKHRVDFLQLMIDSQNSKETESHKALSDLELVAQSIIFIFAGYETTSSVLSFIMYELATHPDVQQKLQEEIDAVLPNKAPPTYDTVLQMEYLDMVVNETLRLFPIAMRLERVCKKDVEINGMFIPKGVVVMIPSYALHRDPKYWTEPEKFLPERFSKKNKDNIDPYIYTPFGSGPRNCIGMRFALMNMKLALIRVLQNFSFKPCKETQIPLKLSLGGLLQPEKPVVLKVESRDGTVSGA

Cc1cnc(C(=O)OCC(=O)Nc2ccc(Oc3ccccc3)cc2)cn1
inactive: Potency [1] | Potency [2] | Potency [3] | Potency [4]

COC(=O)c1nc2nc(C)cc(=O)n2[nH]1
inactive: Potency [1] | Potency [2] | Potency [3] | Potency [4]

CN(C)c1ncc2nc(CCc3ccccc3)c(=O)n(Cc3cccs3)c2n1
inactive: Potency [5] > 11.4 µM | activity change, negative = inhibition [6] 16.2% | activity change, negative = inhibition [8] -16.3% | outcome [9] | Potency [10] > 9.22 µM | Potency [11] > 46 µM | Potency [12] | outcome [13] | Potency [15] | Potency [16] | Potency [17] | Potency [18] | Potency [1] | Potency [2] | Potency [3] | Potency [19]
active: Potency [7] 1.58 µM | Potency [14] 6.31 µM

Cc1nc2ccccc2c(=O)n1N(c1ccccc1)c1ccccc1
inactive: Potency [1] | Potency [2] | activation [3] -5.22% [at 17.1 µM, percent relative to cAMP agonist control] | activity change, negative = inhibition [4] 9.75% [at 30.8 µM]

COC(=O)C1=CN(c2c(C)cc(C)cc2C)C(N)=C(C#N)C1c1cccc(F)c1 (stereo not drawn)
inactive: Potency [1] | Potency [2] | Potency [3] | Potency [4]

COc1ccc(CNc2nc(-c3cccnc3)nc3ccccc23)c(OC)c1
inactive: Potency [5] > 11.4 µM | activity change, negative = inhibition [6] -16.7% | activity change, negative = inhibition [8] 6.84% | outcome [9] | Potency [10] > 46 µM | Potency [20] | Potency [18] | Potency [1] | Potency [2] | Potency [3] | Potency [19]

CCCOc1ccccc1NC(=O)c1c(-c2ccccc2)noc1C
inactive: Potency [1] | Potency [2] | Potency [3] | Potency [4]

Cc1oc2cc([N+](=O)[O-])c(O)c([N+](=O)[O-])c2c1C(=O)c1ccc(Br)cc1
inactive: Potency [2] | Potency [3] | Potency [4]
active: Potency [1] 75.7 µM

COc1cc(OC)c2c(-c3ccccc3)cc(=O)oc2c1C(CC(=O)N1CCOCC1)c1ccc2c(c1)OCO2 (stereo not drawn)
inactive: Potency [1] | Potency [2] | activation [3] 1.13% [at 17.1 µM, percent relative to cAMP agonist control] | activity change, negative = inhibition [4] -9.45% [at 30.8 µM]

C=C1CCC(O)C/C1=C\C=C1/CCCC2(C)C1CCC2C(C)/C=C/C(C)C(C)C (stereo not drawn)
inactive: outcome [21] | Potency [1] | Potency [2] | Potency [3] | Potency [19]

O=c1cnc2cnc(OCc3ccccc3)nc2n1CCc1ccccc1
inactive: Potency [5] > 11.4 µM | activity change, negative = inhibition [6] -5.47% | activity change, negative = inhibition [8] -27.9% | outcome [9] | Potency [10] > 9.22 µM | Potency [11] > 46 µM | Potency [12] | Potency [1] | Potency [2] | Potency [3]
active: Potency [19] 31.2 µM
